Values joined by “and” are separate entries in the source; they are usually repeats but may differ in a detail not shown here. Identical values can stand only once. Screen size: about 230,000 compounds; about 310 (0.13%) were called active. A call without a number means that no potency is given here. Another 2% or so got no clear call; they are omitted. Calls come from the whole dose curve; as a rule, active = well fitted activation curve with a large enough effect; inconclusive = small, poorly fitted or top-dose-only effect; inactive = no such curve, though single readings can be large or run the other way. Only a selection was taken, and actives are over-represented in it overall.
Test: qHTS Multiplex Assay to Identify Dual Action Probes in a Cell Model of Huntington: Cytoprotection (ATP); note: nearly all actives have a fitted effect of over 45% in size;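 for cytoprotection (ATP increase): toxic huntingtin expression switched on by the ecdysone agonist tebufenozide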
Details: PC12 HTT-Q103 induced, ATP luminescence, 40 h; series mostly up to 56.4 µM
Source text: NIH Chemical Genomics Center [NCGC]
NIH Molecular Libraries Probe Production centers Network [MLPCN]
Assay Submitter (PI): Wei Zheng
Huntington's disease is a neurodegenerative disorder caused by a trinucleotide repeat expansion in Exon 1 of the Huntingtin gene. The CAG trinucleotide encodes glutamine and polyglutamine expansions cause cell death in selective areas of the brain. Huntington polyglutamine repeats have the tendency to form aggregates which are observable in later stages of the disease. The exact nature of the aggregates, whether toxic, protective, or insignificant, is unclear.
A stable PC12 cell line containing a gene fusion of Exon 1 of the Huntingtin gene linked to GFP under the control of the inducible ecdysone promoter were used as the cell-based model of Huntington Disease for high throughput screening. Exon 1 of the Huntingtin gene contained an expansion of 103 polyglutamines (Q103) which, when expressed, caused cell death and distinct, bright GFP aggregates. The amount of cell death and the size and intensity of GFP aggregates increased over time and induction level. The cell death were quantified with a measurement of ATP content in the cells. A maximal 40-50% of cell death was observed when the Huntington gene was induced in this cell line.
We optimized this assay in a homogeneous 1536 well format. A quantitative high throughput screen (qHTS) was conducted on the PC12 cells which were induced to express the toxic fusion construct. Small molecules which prevented cell death were identified by using a luminescent ATP quantification method (Perkin Elmer's ATPlite).
PC12 cells stably containing a construct with an ecdysone inducible promoter expressing GFP fused to the exon 1 of HTTQ103 (Huntington protein which containing a 103 ployglutamine expansion) were used.
NCGC Assay Protocol Summary:
Sequence, Parameter, Description
1, Reagent, 5 uL 1500 cells/well 1536 TC treated White clear bottom plate
2, Compound, 23 nL Tebufenozide inducer (100 nM final) to all columns
3, Compound, 23 nL 40 uM to 0.5 nM Libraries
5, Reagent, 5 ul ATPLite cell death assay reagent
6, Detector, 4 sec integration with a Viewlux Luminescent
Media consisted of phenol red free DMEM + 5% equine serum (Hyclone # SH30072.03 ), 5% supplemented Bovine Calf Serum (Hyclone # SH30074.03 ), 1x pen/strep, no G418
Control columns: 1 = DMSO, 2= 2 uM teb dilns (1:1), 4 = 100 nM Teb inducer. Sample columns received 100 nM Teb.
Potency is the fitted concentration of half-maximal effect.

| SMILES | Potency | cytoprotection (ATP increase) |
| --- | --- | --- |
| CC1=CC(=O)C2=C(C)C[C@H](O)[C@@H]3[C@@H](OC(=O)[C@H]3C)[C@H]12 |  | inactive |
| CC(C)(O)/C=C\C(=O)[C@](C)(O)[C@H]1[C@H](O)C[C@]2(C)[C@@H]3CC=C4[C@@H](C=C(O)C(=O)C4(C)C)[C@]3(C)C(=O)C[C@@]12C | 5.01 µM (active) |  |
| CC(C)(O)[C@H]1[C@H]2OC(=O)[C@@H]1[C@]1(O)C[C@H]3O[C@]34C(=O)O[C@H]2[C@]14C |  | inactive |
| C[N+]1(C)C2CC(OC(=O)C(CO)c3ccccc3)CC1[C@@H]1O[C@H]21 (some centres undefined) |  | 17.6% [at 1.9 µM] (inactive) and 4.91% [at 1.9 µM] (inactive) |
